Experiment [1] can be described thus: Tanguay_ZF_120hpf_MORT_legacy: (Legacy) Oregon State University Tanguay Lab 120 Hour Post-fertilization zebrafish Assay for Mortality (AID 2283633). In outline: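 Dechorionated Tropical 5D wild-type zebrafish embryos, one per well from 6 hpf, static exposure in 0.64% DMSO at 28C until 120 hpf. Mortality scored as binary by brightfield microscopy at 24 and 120 hpf.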

Experiment [2] is described as follows: Tanguay_ZF_120hpf_YSE_legacy: (Legacy) Oregon State University Tanguay Lab 120 Hour Post-fertilization zebrafish Assay for Yolk Sac Edema (AID 2283634).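 As to AC50: actives raise the incidence of yolk sac edema above the DMSO baseline.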 In outline:
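Dechorionated Tropical 5D wild-type zebrafish embryos were exposed statically, one per well, from 6 to 120 hpf at 28C in 0.64% DMSO. Yolk sac edema was scored present/absent by brightfield at 120 hpf, and dead embryos were excluded.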

Experiment [3] in a line: Tanguay_ZF_120hpf_AXIS_legacy: (Legacy) Oregon State University Tanguay Lab 120 Hour Post-fertilization zebrafish Assay for Body Axis Malformation (AID 2283635).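 As to AC50: potency for an increased fraction of larvae scored with body axis malformation.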 In outline: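 Dechorionated wild-type Tropical 5D zebrafish embryos, one per well, statically exposed from 6 hpf to 120 hpf at 28C in 0.64% DMSO final. Body axis malformation scored present/absent by brightfield microscopy at 120 hpf; dead embryos excluded.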

Experiment [4] is described as follows: Tanguay_ZF_120hpf_EYE_legacy: (Legacy) Oregon State University Tanguay Lab 120 Hour Post-fertilization zebrafish Assay for Eye Malformation (AID 2283636).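 Also: binary presence or absence of eye malformation scored by brightfield in 120 hpf larvae.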 In short, it runs like this: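 Binary brightfield scoring of eye defects at 120 hpf after static exposure from 6 hpf of single pronase-dechorionated wild-type embryos (28C, 0.64% DMSO). Non-mortality endpoints omitted where embryos died; fit vs DMSO.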

The nature of experiment [5]: Tanguay_ZF_120hpf_SNOU_legacy: (Legacy) Oregon State University Tanguay Lab 120 Hour Post-fertilization zebrafish Assay for Snout Malformation (AID 2283637). In short, it runs like this:
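Binary snout-malformation call at 120 hpf in wild-type 5D embryos, chorion removed by pronase, under static exposure from 6 hpf at 28C (0.64% DMSO). Embryos dying by 24 or 120 hpf excluded.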

Experiment [6] can be described thus: Tanguay_ZF_120hpf_JAW_legacy: (Legacy) Oregon State University Tanguay Lab 120 Hour Post-fertilization zebrafish Assay for Jaw Malformation (AID 2283638).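 As to AC50: active means more embryos with jaw malformation than DMSO controls.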 In short, it runs like this:
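Dechorionated Tropical 5D wild-type zebrafish embryos, one per well, exposed statically from 6 hpf to 120 hpf at 28C in 0.64% DMSO. Jaw malformation was scored by brightfield microscopy as present or absent. It was not scored in dead embryos.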

Experiment [7] in a line: Tanguay_ZF_120hpf_OTIC_legacy: (Legacy) Oregon State University Tanguay Lab 120 Hour Post-fertilization zebrafish Assay for Otic Vesicle Malformation (AID 2283639). In short, it runs like this:
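Binary scoring of otic vesicle defects at 120 hpf in zebrafish (Tropical 5D) held under static exposure at 28C, sealed and shaded, with final DMSO 0.64%. Embryos dying by 24 or 120 hpf excluded; fitted positively against DMSO.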

Experiment [8] is described as follows: Tanguay_ZF_120hpf_PE_legacy: (Legacy) Oregon State University Tanguay Lab 120 Hour Post-fertilization zebrafish Assay for Pericardial Edema (AID 2283640).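 As to AC50: potency for increased incidence of pericardial edema versus DMSO baseline.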 In outline:
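Tropical 5D wild-type zebrafish embryos were statically exposed until 120 hpf at 28C, with 0.64% DMSO final. Pericardial edema was scored by brightfield as present or absent; endpoints were not scored in dead embryos.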

In experiment [9] the target is Cellular tumor antigen p53 (Homo sapiens) (UniProt P04637). Description: TOX21_p53_BLA_p4_ratio: Tox21 HCT-116 p53 Agonism Beta-lactamase Assay, Ratio, Phase 4 (AID 2283601). In short, it runs like this:
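Signal is the blue/green (460nm/530nm) ratio of cleaved versus uncleaved CCF4-AM substrate, read after 2 h substrate loading. Cells were HCT116 carrying the p53-responsive beta-lactamase reporter, dosed 16 h at 37C, 5% CO2; CellTiter-Glo measured in parallel.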

Experiment [10] in a line: Tanguay_ZF_120hpf_BRAI_legacy: (Legacy) Oregon State University Tanguay Lab 120 Hour Post-fertilization zebrafish Assay for Brain Malformation (AID 2283641). In short, it runs like this: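 Tropical 5D wild-type zebrafish embryos exposed statically until 120 hpf at 28C, 0.64% DMSO final, sealed and dark. Brain malformation scored present/absent by brightfield at 120 hpf; dead embryos excluded. Trimethyltin chloride 5uM positive control.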

The source of these data is PubChem BioAssay (EPA / NIEHS).

Where “and” joins values, the source holds several entries; their conditions need not be identical. Equal values may be shown once. Records with an inconclusive call do not appear. More than one record can exist for a structure, and the calls need not agree. Calls of active or inactive are those of the source. The calls were made as follows: active = hit-call score of the fitted dose curve at least 0.9, where 1 is the maximum; inconclusive = response in the unintended direction; inactive = score below 0.9.

What is called AC50 is the concentration giving half of the maximal activity seen.

Cellular tumor antigen p53 (Homo sapiens), sequence (P04637 whole entry, looked up): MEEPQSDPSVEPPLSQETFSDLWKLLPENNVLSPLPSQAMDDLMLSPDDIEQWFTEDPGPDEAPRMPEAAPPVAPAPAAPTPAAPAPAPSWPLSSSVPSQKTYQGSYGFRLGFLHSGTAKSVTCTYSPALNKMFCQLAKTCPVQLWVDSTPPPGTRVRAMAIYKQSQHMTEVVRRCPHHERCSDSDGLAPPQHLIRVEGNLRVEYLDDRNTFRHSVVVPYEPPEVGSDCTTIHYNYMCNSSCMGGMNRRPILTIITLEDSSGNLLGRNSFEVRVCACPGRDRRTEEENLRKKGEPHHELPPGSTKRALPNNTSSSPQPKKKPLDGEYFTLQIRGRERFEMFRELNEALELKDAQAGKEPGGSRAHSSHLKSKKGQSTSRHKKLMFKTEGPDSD

As for `CN(C)CCOC(c1ccccc1)c1ccccc1`, the outcome in experiment [1], in experiment [4], in experiment [5] and in experiment [7] was inactive. The AC50 in experiment [2] was 15.4 µM (active); in experiment [3], 22.3 µM (active); in experiment [6] it was 14.6 µM (active); in experiment [8] it was 26.7 µM (active).

`O=C(CCCN1CCC(O)(c2ccc(Cl)cc2)CC1)c1ccc(F)cc1`: the result in experiment [9], in experiment [1] and in [7] was inactive. The AC50 in experiment [2] was 13.1 µM (active); in experiment [3] it was 5.66 µM (active); in experiment [4], 4.96 µM (active); in experiment [5], 2.46 µM (active); in [6], 5.66 µM (active); in [8] it was 3.98 µM (active). Besides, in experiment [10], the AC50 was 4.16 µM (active).

With `CCC(C)c1ccccc1O` (stereo not drawn), the compound was classed as inactive in [1], in experiment [2], in experiment [3], in [4], in [5] and in experiment [6]. Also, the call in experiment [7], in [8] and in experiment [10] was inactive.

`O=C(Nc1cccc([N+](=O)[O-])c1)c1cc2ccccc2cc1O`: the AC50 in experiment [9] was 11.6 µM (active).

With `N=C(N)c1ccc(OCCCCCOc2ccc(C(=N)N)cc2)cc1`, the compound was called inactive in experiment [1], in experiment [2], in [3], in experiment [4], in experiment [5] and in experiment [6]. Also, the call in experiment [7], in experiment [8] and in [10] was inactive.

Regarding `CNNCc1ccc(C(=O)NC(C)C)cc1`, the result in [9] was inactive.

With `CC(O)COc1ccccc1` (stereo not drawn), the outcome in experiment [9] was inactive.

In the case of `CCCCC=O`, the compound was classed as inactive in experiment [1] and in experiment [3]. The AC50 was 45.3 µM (active) in experiment [2]; 38.4 µM (active) in [4]; 44.9 µM (active) in experiment [5]; 38.8 µM (active) in [6]; 42.9 µM (active) in experiment [8]; 54.8 µM (active) in experiment [10].

For the compound `O=C(Nc1ccc(Cl)c(Cl)c1)c1cc(Cl)cc(Cl)c1O`, in experiment [9], the half-maximal activity concentration (AC50) was 2.77 µM (active).

`Nc1cc(Cl)c(-c2cc(Cl)c(N)cc2Cl)cc1Cl`: the AC50 in [9] is 81.8 µM (active) and 57.1 µM (active).

Take `CN(C)c1ccc(C(=C2C=CC(=[N+](C)C)C=C2)c2ccccc2)cc1`: in [9], the concentration at half-maximal activity (AC50) is 15.8 µM (active) and the outcome was inactive.

For the compound `C[C@]12CC[C@@H]3c4ccc(O)cc4CC[C@H]3[C@@H]1C[C@@H](O)[C@@H]2O`, in experiment [9], the result was inactive.

For `NCc1cccc(CN)c1`, the result in experiment [9] was inactive.

With `CC1=NN(c2ccccc2)C(=O)C1`, in [9], the result was inactive.

Turning to `CCCCCCCCCCCCCCC`, the result in [1], in experiment [2], in experiment [3], in experiment [4], in [5] and in experiment [6] was inactive. The outcome in experiment [7], in experiment [8] and in [10] was inactive.

`NNc1nc(-c2ccc([N+](=O)[O-])cc2)cs1`: the concentration at half-maximal activity (AC50) in experiment [9] was 43.5 µM (active).

`O=C1NS(=O)(=O)c2ccccc21`: the outcome in experiment [1], in experiment [2], in [3], in experiment [4], in experiment [5] and in experiment [6] was inactive. Further, the outcome in [7] and in [8] was inactive.

With `CCC(=O)C=Cc1ccc(OC)cc1`, the result in [9] was inactive.

Regarding `CC(C)C=O`, the outcome in experiment [9] was inactive.

As to `CCCCC(CC)C(=O)O` (stereo not drawn), the compound was classed as inactive in [1], in experiment [2], in [3], in [5], in experiment [6] and in experiment [7]. Moreover, the call in experiment [8] and in experiment [10] was inactive.

Take `CCCCc1oc2ccccc2c1C(=O)c1cc(I)c(OCCN(CC)CC)c(I)c1`: the AC50 in [9] was 64.9 µM (active). The result in [9], in experiment [1], in experiment [2], in experiment [3], in experiment [4] and in [5] was inactive. Further, the result in [6] and in [8] was inactive.

Take `CC(C)(C)C1CCCCC1O` (stereo not drawn): the outcome in experiment [9] was inactive.

Consider `CC(=O)Nc1ccc(O)cc1`, for which the call in [1], in experiment [2], in [3], in experiment [4], in [5] and in [6] was inactive. Besides, the compound was classed as inactive in [7], in experiment [8] and in experiment [10].

`C=CC(=O)OCC(CO)(COCC(COC(=O)C=C)(COC(=O)C=C)COC(=O)C=C)COC(=O)C=C`: the half-maximal activity concentration (AC50) in [9] is 65 µM (active).

On to `OCC(CO)(CBr)CBr`, for which the compound was classed as inactive in experiment [1], in [2], in [3], in experiment [4], in [5] and in [6]. In addition, the compound was classed as inactive in experiment [7], in [8] and in experiment [10].

`Cc1cc(=O)oc2cc(O)ccc12`: in experiment [9], the half-maximal activity concentration (AC50) is 53.2 µM (active) and 54.1 µM (active); the outcome was inactive.

As for `O=c1cc(-c2ccccc2)oc2ccc3ccccc3c12`, the result in [9] was inactive.

On to `CCCCCCCCCCCCOS(=O)(=O)O`, for which the compound was classed as inactive in [1], in experiment [2], in experiment [3], in experiment [4], in [5] and in experiment [6]. Besides, the result in experiment [7], in experiment [8] and in experiment [10] was inactive.

Consider `Clc1ccc(Nc2nnc(Cc3ccncc3)c3ccccc23)cc1`, for which the outcome in experiment [9] was inactive.

`CC(C)(C)c1ccc(O)c(O)c1`: the result in experiment [9] was inactive.

Take `CS(=O)(=O)c1ccc([C@@H](CC2CCCC2)C(=O)Nc2cnccn2)cc1Cl`: the compound was called inactive in [1], in [2], in experiment [3], in experiment [4], in [5] and in [6]. The outcome in experiment [7] and in experiment [8] was inactive.

In the case of `O=C1OC2(c3ccccc31)c1cc(I)c(O)c(I)c1Oc1c2cc(I)c(O)c1I`, in [9], the AC50 was 73.9 µM (active) and the outcome was inactive.

With `CC1=CC(=O)c2ccccc2C1=O`, the outcome in experiment [9] was inactive.

In the case of `O=C(c1ccccc1)c1ccccc1`, the result in [9], in experiment [1], in experiment [2], in experiment [3], in [4] and in experiment [5] was inactive. Further, the compound was called inactive in experiment [6], in experiment [7] and in [8].

In the case of `Oc1c(Cl)ccc(Cl)c1Cl`, in experiment [9], the outcome was inactive.

Regarding `Cc1[nH]nc2c1N=C(c1ccccc1Cl)c1cc([N+](=O)[O-])ccc1N2`, the call in [1], in [2], in [3], in experiment [5], in experiment [6] and in experiment [7] was inactive. For the same compound, the compound was called inactive in [8] and in [10].

`CCN(CC)CC`: the outcome in experiment [9] was inactive.

`CN(Cc1cnc2nc(N)nc(N)c2n1)c1ccc(C(=O)N[C@@H](CCC(=O)O)C(=O)O)cc1`: the result in experiment [1], in [2], in experiment [3], in [4], in experiment [5] and in [6] was inactive. Besides, the compound was classed as inactive in [8] and in [10].
